Test results as given in PubChem BioAssay (EPA / NIEHS).
Results filed as inconclusive are left out. The source made the active and inactive calls. The calls were made as follows: active = hit-call score of the fitted dose curve at least 0.9, where 1 is the maximum; inconclusive = response in the unintended direction; inactive = score below 0.9.

target: human Colony Stimulating Factor 1 Receptor (CSF1R), CSF1R (gene 1436) (UniProt P07333); experiment: NVS_ENZ_hCSF1R: NovaScreen (NVS) Enzymatic Assay for human Colony Stimulating Factor 1 Receptor (CSF1R) (AID 2283150)
Sequence (P07333 whole entry, looked up): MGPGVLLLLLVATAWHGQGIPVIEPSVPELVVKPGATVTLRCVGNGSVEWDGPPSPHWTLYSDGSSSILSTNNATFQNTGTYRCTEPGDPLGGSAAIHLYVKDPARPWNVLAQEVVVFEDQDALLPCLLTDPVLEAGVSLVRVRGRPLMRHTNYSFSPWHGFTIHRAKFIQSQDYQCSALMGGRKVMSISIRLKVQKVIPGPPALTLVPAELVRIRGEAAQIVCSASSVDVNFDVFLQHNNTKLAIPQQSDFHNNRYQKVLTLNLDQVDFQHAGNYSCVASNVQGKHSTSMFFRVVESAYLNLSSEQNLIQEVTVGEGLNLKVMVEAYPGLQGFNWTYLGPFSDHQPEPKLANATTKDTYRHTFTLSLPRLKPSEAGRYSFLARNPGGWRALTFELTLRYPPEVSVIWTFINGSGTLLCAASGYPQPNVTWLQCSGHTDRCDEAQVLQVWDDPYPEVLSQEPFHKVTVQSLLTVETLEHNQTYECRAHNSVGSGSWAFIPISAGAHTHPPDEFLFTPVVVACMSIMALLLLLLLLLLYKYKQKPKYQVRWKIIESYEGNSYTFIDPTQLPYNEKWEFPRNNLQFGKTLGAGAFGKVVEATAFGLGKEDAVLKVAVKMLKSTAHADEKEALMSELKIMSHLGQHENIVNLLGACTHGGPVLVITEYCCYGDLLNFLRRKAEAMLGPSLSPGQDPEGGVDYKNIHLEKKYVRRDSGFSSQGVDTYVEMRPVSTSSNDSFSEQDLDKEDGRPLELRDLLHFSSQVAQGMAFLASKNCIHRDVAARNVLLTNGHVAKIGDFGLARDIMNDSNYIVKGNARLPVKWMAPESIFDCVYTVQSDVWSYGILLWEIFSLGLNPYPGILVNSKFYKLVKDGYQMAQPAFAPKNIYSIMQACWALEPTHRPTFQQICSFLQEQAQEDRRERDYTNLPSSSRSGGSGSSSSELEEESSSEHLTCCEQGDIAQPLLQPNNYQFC
Summary of the method: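 Cell-free recombinant human CSF1R kinase with fluorescent substrate, product separated by electrophoretic mobility shift; read 1 h after dosing. Primary screen at 25 uM in duplicate, actives then in concentration-response up to 50 uM, relative to DMSO.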

SMILES	outcome	AC50
O=C(N[C@H]1CN2CCC1CC2)c1ccc2c(c1)OCCO2	inactive	
N#Cc1cccnc1	inactive	
CCCCCCCCCCCCc1cccc(S(=O)(=O)O)c1		17.3 µM (active)

target: human Epidermal Growth Factor Receptor (EGFR), EGFR (gene 1956) (UniProt P00533); experiment: NVS_ENZ_hEGFR: NovaScreen (NVS) Enzymatic Assay for human Epidermal Growth Factor Receptor (EGFR) (AID 2283151)
Summary of the method: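 Cell-free kinase assay, fluorescence plus electrophoretic mobility shift separating substrate and product, read 1 hour after dosing; loss of signal vs DMSO. Duplicate screen at 25 uM, then concentration-response to 50 uM.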

SMILES	AC50	outcome
CCCCCCCCCCCCOS(=O)(=O)O	36.5 µM (active)	
O=C(N[C@H]1CN2CCC1CC2)c1ccc2c(c1)OCCO2		inactive
CCCCCCCCCCCCc1cccc(S(=O)(=O)O)c1	19.6 µM (active)	
Clc1cccc(Cl)c1Cl		inactive

target: human Dual Specificity Protein Phosphatase 3 (DUSP3), DUSP3 (gene 1845) (UniProt P51452); experiment: NVS_ENZ_hDUSP3: NovaScreen (NVS) Enzymatic Assay for human Dual Specificity Protein Phosphatase 3 (DUSP3) (AID 2283152);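 also: phosphatase activity of recombinant human DUSP3 on a fluorogenic substrate without cells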
Sequence (P51452 whole entry, looked up): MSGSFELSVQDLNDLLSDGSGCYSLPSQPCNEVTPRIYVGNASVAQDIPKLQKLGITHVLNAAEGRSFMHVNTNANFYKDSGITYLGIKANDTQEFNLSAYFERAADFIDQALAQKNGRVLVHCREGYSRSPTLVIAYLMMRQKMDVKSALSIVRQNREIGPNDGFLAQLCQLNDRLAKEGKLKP
Summary of the method: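 Cell-free assay with recombinant human DUSP3 and fluorogenic substrate, read by fluorescence intensity. Primary screen ran duplicate at 25 uM; actives followed up in concentration series; loss of signal versus DMSO scored.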

SMILES	AC50
Cc1cc(C(C)(C)c2ccc(O)c(C)c2)ccc1O	12.5 µM (active)
CCOC(=O)CCN(SN(C)C(=O)Oc1cccc2c1OC(C)(C)C2)C(C)C	9.03 µM (active)
O=C(O)C1(c2ccc3c(c2)OC[C@H](Cc2ccc(-c4ccccc4)cc2)[C@H]3O)CCCC1	13.8 µM (active)
CCOP(=S)(OCC)OP(=S)(OCC)OCC	17 µM (active)
CC(C)O.CC(C)O.OCCN(CCO)CCO.OCCN(CCO)CCO.[Ti]	10.3 µM (active)
CCOC(=O)C(SP(=S)(OC)OC)c1ccccc1 (stereo not given)	18.7 µM (active)
CN(C)C(=S)S	8.6 µM (active)
CCCCCCCCCCCCc1cccc(S(=O)(=O)O)c1	16.8 µM (active)
O=c1oc2ccccc2c(O)c1C(CC(O)c1ccc(-c2ccc(Br)cc2)cc1)c1ccccc1 (stereo not given)	9.57 µM (active)

target: human Esterase Plasma (ES), BCHE (gene 590) (UniProt P06276); experiment: NVS_ENZ_hES: NovaScreen (NVS) Enzymatic Assay for human Esterase Plasma (ES) (AID 2283157)
Sequence (P06276 whole entry, looked up): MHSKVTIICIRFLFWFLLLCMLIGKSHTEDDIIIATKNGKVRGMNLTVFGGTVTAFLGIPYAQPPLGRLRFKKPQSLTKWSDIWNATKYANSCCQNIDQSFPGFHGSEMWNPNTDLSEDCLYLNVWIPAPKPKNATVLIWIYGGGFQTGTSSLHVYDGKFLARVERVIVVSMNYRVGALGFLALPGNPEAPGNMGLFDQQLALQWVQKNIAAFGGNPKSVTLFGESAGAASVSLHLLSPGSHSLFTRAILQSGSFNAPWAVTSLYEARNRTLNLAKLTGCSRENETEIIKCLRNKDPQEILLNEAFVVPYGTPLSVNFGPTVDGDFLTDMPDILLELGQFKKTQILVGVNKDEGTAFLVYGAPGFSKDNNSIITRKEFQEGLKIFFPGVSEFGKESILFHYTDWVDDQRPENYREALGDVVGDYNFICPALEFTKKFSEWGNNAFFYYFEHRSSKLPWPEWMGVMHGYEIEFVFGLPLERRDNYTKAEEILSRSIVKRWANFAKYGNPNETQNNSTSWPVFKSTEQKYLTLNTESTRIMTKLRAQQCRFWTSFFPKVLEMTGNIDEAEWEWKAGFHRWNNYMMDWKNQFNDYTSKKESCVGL
Summary of the method: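 Chemicals were added to plasma-extracted human enzyme in a cell-free format, and activity was read colorimetrically after 0.25 hour. Activity loss was referenced to DMSO; concentration-response top dose was 50 uM.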

SMILES	AC50	outcome
CCOC(=O)CCN(SN(C)C(=O)Oc1cccc2c1OC(C)(C)C2)C(C)C	14 µM (active)	
CCOP(=S)(OCC)OP(=S)(OCC)OCC	2.56 µM (active)	
CCOC(=O)C(SP(=S)(OC)OC)c1ccccc1 (stereo not given)	4.29 µM (active)	
CCOP(=O)(OCC)OC(=CCl)c1ccc(Cl)cc1Cl	1.22 µM (active)	
Nc1ccc(N)cc1		inactive
N#CCCC(Br)(C#N)CBr (stereo not given)	19.2 µM (active)	
CCN(CC)C(=O)C(Cl)=C(C)OP(=O)(OC)OC	25 µM (active)	

target: human Ephrin type-A Receptor 1 (EphA1), EPHA1 (gene 2041) (UniProt P21709); experiment: NVS_ENZ_hEphA1: NovaScreen (NVS) Enzymatic Assay for human Ephrin type-A Receptor 1 (EphA1) (AID 2283158);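 also: activity is signal loss versus DMSO meaning EphA1 kinase inhibition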
Sequence (P21709 whole entry, looked up): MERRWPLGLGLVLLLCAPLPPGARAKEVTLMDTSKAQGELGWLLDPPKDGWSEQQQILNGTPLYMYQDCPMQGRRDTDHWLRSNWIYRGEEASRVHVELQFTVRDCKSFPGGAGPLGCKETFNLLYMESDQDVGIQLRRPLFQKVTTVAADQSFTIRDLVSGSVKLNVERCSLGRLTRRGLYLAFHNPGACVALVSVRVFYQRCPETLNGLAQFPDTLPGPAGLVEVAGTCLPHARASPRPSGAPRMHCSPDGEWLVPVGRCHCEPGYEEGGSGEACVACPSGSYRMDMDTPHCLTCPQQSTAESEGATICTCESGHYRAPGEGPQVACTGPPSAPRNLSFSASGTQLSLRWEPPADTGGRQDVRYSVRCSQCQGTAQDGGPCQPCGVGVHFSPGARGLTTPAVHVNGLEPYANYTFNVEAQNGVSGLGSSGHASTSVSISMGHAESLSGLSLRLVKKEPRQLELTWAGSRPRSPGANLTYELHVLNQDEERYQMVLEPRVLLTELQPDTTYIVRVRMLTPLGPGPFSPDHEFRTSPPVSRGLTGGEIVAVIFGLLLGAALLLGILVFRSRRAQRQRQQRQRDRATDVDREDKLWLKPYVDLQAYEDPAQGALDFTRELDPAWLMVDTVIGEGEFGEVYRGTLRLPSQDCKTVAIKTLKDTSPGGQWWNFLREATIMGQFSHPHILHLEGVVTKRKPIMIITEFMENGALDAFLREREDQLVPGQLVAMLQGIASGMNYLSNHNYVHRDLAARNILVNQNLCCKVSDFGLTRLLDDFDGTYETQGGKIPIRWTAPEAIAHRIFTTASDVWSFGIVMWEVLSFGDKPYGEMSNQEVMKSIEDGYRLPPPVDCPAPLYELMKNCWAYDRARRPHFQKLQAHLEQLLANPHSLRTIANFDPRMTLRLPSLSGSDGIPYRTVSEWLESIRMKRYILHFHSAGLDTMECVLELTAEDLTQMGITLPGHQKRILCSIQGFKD
Summary of the method: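 Cell-free enzymatic assay with recombinant EphA1 and fluorescent substrate; product separated by electrophoretic mobility shift, fluorescence intensity read 1 hour after dosing. Loss of signal versus DMSO baseline; primary duplicate screen at 25 uM, actives followed to 50 uM top concentration.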

SMILES	AC50	outcome
O=C(Cl)OCCOCCOC(=O)Cl	6.6 µM (active)	
Nc1c(Oc2ccccc2)cc(O)c2c1C(=O)c1ccccc1C2=O		inactive
O=[N+]([O-])c1ccc(Nc2ccccc2)cc1		inactive
OC[P+](CO)(CO)CO		inactive
CCOC(=O)CCN(SN(C)C(=O)Oc1cccc2c1OC(C)(C)C2)C(C)C	4.87 µM (active)	
CC1CC(=O)O1 (stereo not given)		inactive
COc1ccccc1N		inactive
O=C(N[C@H]1CN2CCC1CC2)c1ccc2c(c1)OCCO2		inactive
CC(C)O.CC(C)O.OCCN(CCO)CCO.OCCN(CCO)CCO.[Ti]		inactive
CNC(=O)CSP(=O)(OC)OC		inactive
CCOP(=O)(OCC)OC(=CCl)c1ccc(Cl)cc1Cl		inactive
Nc1ccc(N)cc1		inactive
CC(C)(C#N)N=NC(C)(C)C#N		inactive
N#Cc1cccnc1		inactive
CCCCCCCCCCCCc1cccc(S(=O)(=O)O)c1	32.9 µM (active)	
ClCCCCl	10.5 µM (active)	
O=c1oc2ccccc2c(O)c1C(CC(O)c1ccc(-c2ccc(Br)cc2)cc1)c1ccccc1 (stereo not given)		inactive
O=S(=O)(c1ccc(Cl)cc1)c1cc(Cl)c(Cl)cc1Cl		inactive
C=C(C)C(=O)OCC(CC)CCCC (stereo not given)		inactive
CCCCC(CC)COC(=O)Cl (stereo not given)		inactive
c1ccc(-c2cccc(-c3ccccc3)c2)cc1	2.51 µM (active)	
CC(C)[N+](=O)[O-]		inactive
c1ccc2sc(SNC3CCCCC3)nc2c1	13.9 µM (active)	
Clc1cccc(Cl)c1Cl		inactive

target: human Fibroblast Growth Factor Receptor 1 (FGFR1), FGFR1 (gene 2260) (UniProt P11362); experiment: NVS_ENZ_hFGFR1: NovaScreen (NVS) Enzymatic Assay for human Fibroblast Growth Factor Receptor 1 (FGFR1) (AID 2283159);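 as to AC50: hits lower the signal so potencies describe inhibitors of the kinase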
Description: (§1) NVS_ENZ_hFGFR1 is a biochemical, single-readout assay that uses extracted gene-proteins in a cell-free assay. Measurements were taken 1 hour after chemical dosing in a 384-well plate.NVS_ENZ_hFGFR1 is one of one assay component(s) measured or calculated from the NVS_ENZ_hFGFR1 assay. It is designed to make measurements of enzyme activity, a form of enzyme reporter, as detected with fluorescence intensity signals by Fluorescence and electrophoretic mobility shift technology.Data from the assay component NVS_ENZ_hFGFR1 was analyzed into 1 assay endpoint. This assay endpoint, NVS_ENZ_hFGFR1, was analyzed in the positive analysis fitting direction relative to DMSO as the negative control and baseline of activity. Using a type of enzyme reporter, loss-of-signal activity can be used to understand changes in the enzymatic activity as they relate to the gene FGFR1. Furthermore, this assay endpoint can be referred to as a primary readout, because this assay has produced multiple assay endpoints where this one serves a enzymatic activity function. To generalize the intended target to other relatable targets, this assay endpoint is annotated to the kinase intended target family, where the subfamily is receptor tyrosine kinase.
Binding assays used specific radioligands (tritiated, iodinated) with non-radioactive competitive displacement ligands in agonist or antagonist protocols (as indicated) and various reference compounds and inhibitors to titrate specific binding to receptors and transporters. Most enzyme assays (CYPs, kinases, phosphatases, proteases, HDACs) used recombinant protein and specific substrates (fluorescence mostly, some colorimetric and radioactive) and inhibitors, followed by a biochemical separation of substrate and product. All assays for the biochemical HTS were initially run in duplicate at a single concentration (10 uM for CYP450 assays and 25 uM for all others). […] Each assay was run with positive and negative controls, and concurrent controls on every plate. The follow-up (secondary) screen tested active chemical-pairs in concentration series, as well as a few additional assays not tested in the primary screen, some selected negative inactives, and several cases re-run in the concentration series for confirmatory purposes.

SMILES	AC50	outcome
CCCCCCCCCCCCOS(=O)(=O)O	13.9 µM (active)	
O=C(N[C@H]1CN2CCC1CC2)c1ccc2c(c1)OCCO2		inactive
O=C(O)C1(c2ccc3c(c2)OC[C@H](Cc2ccc(-c4ccccc4)cc2)[C@H]3O)CCCC1		inactive
CC(C)O.CC(C)O.OCCN(CCO)CCO.OCCN(CCO)CCO.[Ti]	1.9 µM (active)	
N#Cc1cccnc1		inactive
CCCCCCCCCCCCc1cccc(S(=O)(=O)O)c1	11.4 µM (active)	
COc1nn(C(=O)NS(=O)(=O)c2ccccc2OC(F)(F)F)c(=O)n1C		inactive
Clc1cccc(Cl)c1Cl		inactive

target: Protein deacetylase HDAC6 (Homo sapiens) (UniProt Q9UBN7); experiment: NVS_ENZ_hHDAC6: NovaScreen (NVS) Enzymatic Assay for human Histone Deacetylase 6 (HDAC6) (AID 2283164)
Sequence (Q9UBN7 whole entry, looked up): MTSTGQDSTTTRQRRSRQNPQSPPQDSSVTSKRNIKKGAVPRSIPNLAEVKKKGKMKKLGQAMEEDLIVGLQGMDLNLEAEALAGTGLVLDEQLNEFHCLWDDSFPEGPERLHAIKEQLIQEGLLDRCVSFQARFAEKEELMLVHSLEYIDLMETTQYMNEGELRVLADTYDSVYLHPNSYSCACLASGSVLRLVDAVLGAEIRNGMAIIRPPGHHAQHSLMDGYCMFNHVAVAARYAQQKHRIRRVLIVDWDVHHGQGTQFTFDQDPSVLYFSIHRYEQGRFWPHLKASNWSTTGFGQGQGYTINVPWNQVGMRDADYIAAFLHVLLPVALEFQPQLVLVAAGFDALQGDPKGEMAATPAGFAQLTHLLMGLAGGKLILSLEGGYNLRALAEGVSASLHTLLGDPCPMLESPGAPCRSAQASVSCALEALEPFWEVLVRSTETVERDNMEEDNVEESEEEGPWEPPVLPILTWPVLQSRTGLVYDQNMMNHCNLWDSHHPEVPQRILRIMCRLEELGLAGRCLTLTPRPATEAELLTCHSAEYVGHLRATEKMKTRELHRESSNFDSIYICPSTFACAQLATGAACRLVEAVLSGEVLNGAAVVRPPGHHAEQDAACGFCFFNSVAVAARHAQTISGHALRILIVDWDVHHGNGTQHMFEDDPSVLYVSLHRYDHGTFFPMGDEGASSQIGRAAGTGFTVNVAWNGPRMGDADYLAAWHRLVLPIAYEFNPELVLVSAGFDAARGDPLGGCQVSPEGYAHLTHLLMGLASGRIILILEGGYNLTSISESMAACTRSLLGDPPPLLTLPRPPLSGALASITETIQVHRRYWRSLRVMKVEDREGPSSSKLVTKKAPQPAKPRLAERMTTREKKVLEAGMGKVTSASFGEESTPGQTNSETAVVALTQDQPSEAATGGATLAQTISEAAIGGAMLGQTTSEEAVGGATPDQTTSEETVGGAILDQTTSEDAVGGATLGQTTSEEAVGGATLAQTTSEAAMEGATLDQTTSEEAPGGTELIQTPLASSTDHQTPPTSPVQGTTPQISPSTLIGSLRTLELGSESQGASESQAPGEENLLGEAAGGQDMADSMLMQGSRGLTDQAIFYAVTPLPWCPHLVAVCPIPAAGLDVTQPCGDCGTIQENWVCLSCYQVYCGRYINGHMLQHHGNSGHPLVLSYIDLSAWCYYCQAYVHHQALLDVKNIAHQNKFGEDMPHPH
Description: as §1, with “NVS_ENZ_hHDAC6” for “NVS_ENZ_hFGFR1”, “plate.NVS_ENZ_hHDAC6” for “plate.NVS_ENZ_hFGFR1”, “NVS_ENZ_hHDAC6,” for “NVS_ENZ_hFGFR1,”, “HDAC6.” for “FGFR1.”, “hydrolase” for “kinase”, “histone deacetylase.” for “receptor tyrosine kinase.”
(§2) Binding assays used specific radioligands (tritiated, iodinated) with non-radioactive competitive displacement ligands in agonist or antagonist protocols (as indicated) and various reference compounds and inhibitors to titrate specific binding to receptors and transporters. Most enzyme assays (CYPs, kinases, phosphatases, proteases, HDACs) used recombinant protein and specific substrates (fluorescence mostly, some colorimetric and radioactive) and inhibitors, followed by a biochemical separation of substrate and product. All assays for the biochemical HTS were initially run in duplicate at a single concentration (10 uM for CYP450 assays and 25 uM for all others). […]

SMILES	outcome	AC50
CCCCCCCCCCCCOS(=O)(=O)O	inactive	
N#Cc1cccnc1	inactive	
CCCCCCCCCCCCc1cccc(S(=O)(=O)O)c1		13.7 µM (active)

target: Glycogen synthase kinase-3 beta (Homo sapiens) (UniProt P49841); experiment: NVS_ENZ_hGSK3b: NovaScreen (NVS) Enzymatic Assay for human Glycogen Synthase Kinase-3 beta (GSK3b) (AID 2283165)
Sequence (P49841 whole entry, looked up): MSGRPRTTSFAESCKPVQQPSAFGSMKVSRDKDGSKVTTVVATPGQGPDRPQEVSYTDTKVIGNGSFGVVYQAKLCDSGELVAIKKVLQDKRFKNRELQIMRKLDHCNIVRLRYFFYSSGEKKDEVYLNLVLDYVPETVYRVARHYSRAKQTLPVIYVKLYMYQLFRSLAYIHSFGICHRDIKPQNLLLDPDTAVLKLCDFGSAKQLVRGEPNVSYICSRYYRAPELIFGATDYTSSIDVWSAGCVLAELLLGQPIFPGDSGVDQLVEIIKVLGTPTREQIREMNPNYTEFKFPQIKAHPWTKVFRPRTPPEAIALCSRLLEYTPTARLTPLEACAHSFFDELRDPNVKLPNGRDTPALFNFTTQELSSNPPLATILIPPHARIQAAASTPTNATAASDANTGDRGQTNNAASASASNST
Summary of the method: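 Recombinant enzyme with specific fluorescent substrate, 1 h, product separated by electrophoretic mobility shift. Primary duplicate screen at 25 uM; actives (e.g. 30% inhibition) followed in singleton concentration-response to 50 uM. Signal loss fitted versus DMSO.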

SMILES	outcome	AC50
Oc1cc(Cl)c(Cl)cc1Cl	inactive	
CC(C)(C)c1ccccc1O	inactive	
CC(C)O.CC(C)O.OCCN(CCO)CCO.OCCN(CCO)CCO.[Ti]		0.00229 µM (active)
N#Cc1cccnc1	inactive	
CCCCCCCCCCCCc1cccc(S(=O)(=O)O)c1		25.3 µM (active)
Clc1cccc(Cl)c1	inactive	

target: human IkappaB Kinase alpha (IKKa), CHUK (gene 1147) (UniProt O15111); experiment: NVS_ENZ_hIKKa: NovaScreen (NVS) Enzymatic Assay for human IkappaB Kinase alpha (IKKa) (AID 2283167)
Description: as §1, with “NVS_ENZ_hIKKa” for “NVS_ENZ_hFGFR1”, “plate.NVS_ENZ_hIKKa” for “plate.NVS_ENZ_hFGFR1”, “NVS_ENZ_hIKKa,” for “NVS_ENZ_hFGFR1,”, “CHUK.” for “FGFR1.”, “serine/threonine” for “receptor tyrosine”
as §2

SMILES	outcome	AC50
N#Cc1cccnc1	inactive	
CCCCCCCCCCCCc1cccc(S(=O)(=O)O)c1		40.9 µM (active)
Clc1cccc(Cl)c1Cl	inactive	

target: human c-Jun N-terminal Kinases (JNK2), MAPK9 (gene 5601) (UniProt P45984); experiment: NVS_ENZ_hJNK2: NovaScreen (NVS) Enzymatic Assay for human c-Jun N-terminal Kinases (JNK2) (AID 2283171)
Sequence (P45984 whole entry, looked up): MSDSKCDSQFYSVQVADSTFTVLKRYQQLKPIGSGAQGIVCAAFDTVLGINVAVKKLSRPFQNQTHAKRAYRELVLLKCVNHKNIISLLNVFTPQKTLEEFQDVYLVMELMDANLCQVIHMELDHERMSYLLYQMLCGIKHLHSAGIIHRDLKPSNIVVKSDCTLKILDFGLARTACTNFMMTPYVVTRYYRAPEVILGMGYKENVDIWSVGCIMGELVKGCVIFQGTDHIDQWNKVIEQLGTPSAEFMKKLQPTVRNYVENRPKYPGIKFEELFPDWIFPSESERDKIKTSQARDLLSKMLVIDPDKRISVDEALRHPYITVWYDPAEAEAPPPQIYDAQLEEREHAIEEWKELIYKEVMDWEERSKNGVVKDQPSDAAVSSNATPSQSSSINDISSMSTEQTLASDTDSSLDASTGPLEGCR
Description: as §1, with “NVS_ENZ_hJNK2” for “NVS_ENZ_hFGFR1”, “plate.NVS_ENZ_hJNK2” for “plate.NVS_ENZ_hFGFR1”, “NVS_ENZ_hJNK2,” for “NVS_ENZ_hFGFR1,”, “MAPK9.” for “FGFR1.”, “serine/threonine” for “receptor tyrosine”
as §2

SMILES	outcome
O=C(N[C@H]1CN2CCC1CC2)c1ccc2c(c1)OCCO2	inactive
CC(C)O.CC(C)O.OCCN(CCO)CCO.OCCN(CCO)CCO.[Ti]	inactive
N#Cc1cccnc1	inactive
